Sfp inh = qHTS Assay for Inhibitors of Bacillus subtilis Sfp phosphopantetheinyl transferase (PPTase). 4'-phosphopantetheinyl transferase ffp (Bacillus subtilis), Q9F4F7. Biochemical Sfp PPTase activity, qHTS. Potency, µM, without a hit: largest response in the series, negative = inhibition, usual class: inhibitors. 310,000 tested, 3.5% active. AID 1490, 2009;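 also: the enzyme is Sfp with the accession as filed and its product quenches rhodamine fluorescence; potency is read from the fitted curve at half-maximal effect; 0% = enzyme reaction without inhibitor and -100% = no enzyme wells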
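Fluorescence-quenching assay with 15 nM Sfp, 5 uM rhodamine-CoA and 12.5 uM BHQ-2-labelled ybbR peptide in pH 7.6 Hepes/MgCl2 buffer. Enzyme was pre-incubated with compound for 15 min at room temperature. Rate was taken from the 30-min fluorescence change (525/598 nm).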
ELG1 DNA repair = qHTS screen for small molecules that inhibit ELG1-dependent DNA repair in human embryonic kidney (HEK293T) cells expressing luciferase-tagged ELG1; 330,000 tested, 2.3% active; Potency, µM (top dose mostly 46.1 µM), for inactives: at the highest dose activity change, negative = inhibition, most hits filed as inhibitors; AID 504467, 2011; HEK293T ELG1-luciferase reporter, luminescence, 16 h; DNA damage induced by 5-fluorouridine; also: potency is read from the fitted curve at half-maximal effect; nearly all actives have a fitted effect of over 55% in size
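Luminescence from the luciferase reporter, measured 30 min after ONE-Glo reagent at room temperature, was the read-out. Beforehand, 2,000 cells per well were exposed for 16 hr at 37 °C to 5-fluorouridine together with compound or vehicle.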
FBPA coupling cs = qHTS Assay for Inhibitors of Fructose-1,6-bisphosphate Aldolase from Giardia Lamblia: Coupling assay counterscreen; coupling enzyme system counterscreen, AmpLite Red fluorescence; activity change, negative = inhibition, % at 58.2 µM, hits read low; 290,000 tested, 0.67% active; in the data active = activity change below about -30%
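Counterscreen of the coupled detection system alone, without aldolase: glyceraldehyde-3-phosphate coupling enzymes plus AmpLite Red readout. Compounds at 57.5 uM final, 10 min RT preincubation, 20 min RT reaction, fluorescence 525/598 nm.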
Giardia kill = Small Molecules that selectively kill Giardia lamblia: qHTS; Giardia lamblia trophozoite viability; 340,000 tested, 0.15% active; activity change, % at 7.66 µM, hits read low; in the data active = activity change below about -80%; inconclusive = between about -30% and that limit;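 also: parasites exposed to compound for two days anaerobically before the ATP read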
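Compounds were tested on trophozoites seeded at 100 cells/well and held 48 hrs at 37 deg C anaerobically. An ATP-based luminescent kit measured the remaining live cells.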
ELG1 FLuc counter = qHTS screen for small molecules that inhibit ELG1-dependent DNA repair: Hit Confirmation in Cell-Based Luciferin Assay; AID 624247, 2012; cell-free firefly luciferase luminescence counter-screen, ViewLux; Potency, µM (highest dose often 46.1 µM), inactives show top-dose activity change, negative = inhibition, hits mostly inhibitors; shares compounds with ELG1 DNA repair; 350 tested, 3% active; also: potency is read from the fitted curve at half-maximal effect
ELG1 Luc conf = HTS assay for small molecules that inhibit ELG1-dependent DNA repair in human embryonic kidney (HEK293T) cells expressing luciferase-tagged ELG1: Hit Confirmation; HEK293T ELG1-luciferase levels, luminescence; cells co-treated with 5-fluorouridine; 670 tested, 68% active; shares compounds with ELG1 DNA repair; AID 624248, 2012; Potency, µM (series often up to 46.1 µM), for inactives: at the top dose activity change, negative = inhibition, actives largely listed as inhibitors; also: potency is read from the fitted curve at half-maximal effect; nearly all actives have a fitted effect of over 55% in size
Target sequence (Q96QE3 whole entry, looked up): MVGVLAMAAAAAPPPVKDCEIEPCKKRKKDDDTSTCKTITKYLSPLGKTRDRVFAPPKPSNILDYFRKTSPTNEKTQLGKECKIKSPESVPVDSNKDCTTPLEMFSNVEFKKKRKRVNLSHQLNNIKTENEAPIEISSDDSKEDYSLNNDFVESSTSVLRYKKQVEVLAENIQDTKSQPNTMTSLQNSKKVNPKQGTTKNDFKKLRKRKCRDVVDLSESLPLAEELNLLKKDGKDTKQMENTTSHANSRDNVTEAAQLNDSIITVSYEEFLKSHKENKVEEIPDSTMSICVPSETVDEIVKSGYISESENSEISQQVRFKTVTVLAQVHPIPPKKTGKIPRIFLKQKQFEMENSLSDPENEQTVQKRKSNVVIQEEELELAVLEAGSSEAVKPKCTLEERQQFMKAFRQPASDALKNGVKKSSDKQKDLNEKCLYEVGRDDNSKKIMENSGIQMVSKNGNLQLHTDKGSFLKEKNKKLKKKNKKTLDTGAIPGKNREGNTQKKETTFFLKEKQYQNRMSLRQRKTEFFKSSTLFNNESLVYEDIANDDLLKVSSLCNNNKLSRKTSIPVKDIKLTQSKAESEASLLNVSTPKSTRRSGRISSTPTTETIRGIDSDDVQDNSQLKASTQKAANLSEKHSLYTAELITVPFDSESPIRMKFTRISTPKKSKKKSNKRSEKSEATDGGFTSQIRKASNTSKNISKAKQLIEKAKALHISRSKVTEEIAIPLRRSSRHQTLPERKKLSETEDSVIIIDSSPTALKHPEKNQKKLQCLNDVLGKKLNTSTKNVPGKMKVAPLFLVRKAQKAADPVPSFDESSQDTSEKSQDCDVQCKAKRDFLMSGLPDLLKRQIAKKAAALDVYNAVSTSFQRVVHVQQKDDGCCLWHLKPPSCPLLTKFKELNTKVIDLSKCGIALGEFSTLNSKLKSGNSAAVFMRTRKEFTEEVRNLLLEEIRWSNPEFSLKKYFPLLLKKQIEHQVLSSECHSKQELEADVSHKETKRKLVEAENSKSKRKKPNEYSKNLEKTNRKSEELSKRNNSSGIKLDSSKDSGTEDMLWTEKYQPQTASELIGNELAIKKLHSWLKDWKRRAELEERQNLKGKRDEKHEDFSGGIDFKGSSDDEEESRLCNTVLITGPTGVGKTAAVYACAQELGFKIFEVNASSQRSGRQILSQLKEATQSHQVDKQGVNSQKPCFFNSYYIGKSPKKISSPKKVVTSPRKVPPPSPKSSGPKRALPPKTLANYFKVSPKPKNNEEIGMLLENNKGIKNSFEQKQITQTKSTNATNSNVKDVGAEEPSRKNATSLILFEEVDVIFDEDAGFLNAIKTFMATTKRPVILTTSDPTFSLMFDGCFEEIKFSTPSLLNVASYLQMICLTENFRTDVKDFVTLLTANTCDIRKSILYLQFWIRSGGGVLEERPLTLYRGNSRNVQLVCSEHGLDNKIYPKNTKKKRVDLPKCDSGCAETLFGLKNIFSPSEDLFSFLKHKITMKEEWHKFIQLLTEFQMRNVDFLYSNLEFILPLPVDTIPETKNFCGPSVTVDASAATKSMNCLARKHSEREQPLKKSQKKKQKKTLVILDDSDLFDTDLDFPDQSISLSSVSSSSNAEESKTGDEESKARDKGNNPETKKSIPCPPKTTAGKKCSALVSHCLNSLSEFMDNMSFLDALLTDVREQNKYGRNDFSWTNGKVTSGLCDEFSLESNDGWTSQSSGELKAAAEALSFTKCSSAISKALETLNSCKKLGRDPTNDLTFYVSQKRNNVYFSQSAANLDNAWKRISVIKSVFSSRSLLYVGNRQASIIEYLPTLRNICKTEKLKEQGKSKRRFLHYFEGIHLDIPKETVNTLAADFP
ELG1 MMS Luc = confirmation of human ELG1 repair inhibitors, MMS stimulated | shares compounds with ELG1 DNA repair | HEK293T luciferase-tagged ELG1 level, MMS stimulated | Potency, µM (series often up to 46.1 µM), for inactives: top-dose activity change, negative = inhibition, usual class: inhibitors | 670 tested, 53% active; also: potency is read from the fitted curve at half-maximal effect; nearly all actives have a fitted effect of over 60% in size
ELG1 5-FU = qHTS screen for small molecules that inhibit ELG1-dependent DNA repair: Hit Confirmation with 5FU Viability; shares compounds with ELG1 DNA repair; cell viability with 5-FU, ELG1-dependent repair; Potency, µM (highest dose often 46.1 µM), without a hit: top-dose activity change, negative = viability loss, most hits filed as cytotoxic; 670 tested, under 10 active;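 also: ELG1-luc HEK293T cells cotreated with 5-fluorouridine at 10 µM final; potency is read from the fitted curve at half-maximal effect; viability measured 16 h after compound addition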
ELG1 MMS viab = qHTS screen for small molecules that inhibit ELG1-dependent DNA repair: Hit Confirmation with MMS Viability; Cell viability with MMS, ELG1-dependent DNA repair; Potency, µM (series often up to 46.1 µM), for the others: at the highest dose activity change, negative = viability loss, usual class: cytotoxic; shares compounds with ELG1 DNA repair; 670 tested, 33% active;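 also: ELG1-luc HEK293T cells co-treated with 10 µM MMS; potency is read from the fitted curve at half-maximal effect; viability read 16 h after compound addition; nearly all actives have a fitted effect of over 60% in size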
ELG1 unstim viab = qHTS screen for small molecules that inhibit ELG1-dependent DNA repair: Hit Confirmation with Unstimulated Viability Assay; shares compounds with ELG1 DNA repair; 900 tested, 8% active; cell viability counter-screen, unstimulated, luminescence; Potency, µM (doses to about 45.9 µM), for inactives: top-dose activity change, negative = loss of viability, usual class: cytotoxic;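 also: potency is read from the fitted curve at half-maximal effect; compound exposure lasted 16 hours before reading; nearly all actives have a fitted effect of over 55% in size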
FLuc enzyme = qHTS screen for small molecules that inhibit ELG1-dependent DNA repair: Hit Confirmation in Biochemical Luciferin Assay. shares compounds with ELG1 DNA repair. purified firefly luciferase, luminescence counter-screen. Potency, µM (series often up to 57.5 µM), inactives show at the top dose activity, negative = inhibition, actives largely listed as inhibitors. 350 tested, 10% active; also: potency is read from the fitted curve at half-maximal effect
* = called active by the depositor; ? = inconclusive; . = no result given. Most compounds without a hit are left out; they make up all but 5.5% or so of the library. Unless noted, calls follow the shape of the dose curve; as a rule, active = well fitted curve in the direction sought with a large enough effect; inconclusive = small, poorly fitted or top-dose-only effect, or another doubt; inactive = no such curve, though single readings can be large; an effect the other way counts as inactive or inconclusive. Unless noted, % is scaled to controls: 0 for no effect and ±100 for the full control effect.

SMILES	Sfp inh	ELG1 DNA repair	FBPA coupling cs	Giardia kill	ELG1 FLuc counter	ELG1 Luc conf	ELG1 MMS Luc	ELG1 5-FU	ELG1 MMS viab	ELG1 unstim viab	FLuc enzyme
COc1cc2[nH]c(=O)n(CCCCCC(=O)N3CCN(c4ccccc4)CC3)c(=O)c2cc1OC	13%	16µM*	0	-7	?	13µM*	16µM*	8%	?	?	-18%
COc1ccc2c(c1)c(CC(=O)Nc1ccccc1OC)c(C)n2C(=O)c1ccc(Cl)cc1	-1%	-20%	0	38	3%	10µM*	?	?	?	-3%	3%
CCCCNC(=O)CCc1c(C)nc2nc(-c3cc(OC)cc(OC)c3)nn2c1C	-20%	2.3µM*	5	-2	.	?	1%	?	?	8%	.
c1nc(CCO[C@H]2CCCCO2)cc2cc3c(cc12)OCO3	.	?	.	?	-39%	.	.	.	.	-4%	0.65µM*
O=C1NC[C@H](c2ccccc2)OC(=O)[C@@H](Cc2ccc(F)cc2)C/C=C\C[C@H]1CC(=O)N(CCO)Cc1ccccc1	.	2.6µM*	.	13	.	7.9µM*	13µM*	?	?	?	.
C#CC(C)OC(=O)Nc1cccc(Cl)c1 (configuration not stated)	1%	.	1	.	.	.	.	.	.	.	.
CN(C)NC(=S)Nc1ccc2nc(-c3ccccn3)c(-c3ccccn3)nc2c1	-9%	15%	-17	-7	.	.	.	.	.	.	.
CC(=O)N(C)C	15%	.	1	.	.	.	.	.	.	.	.
O=C(c1nc2nc(-c3ccccc3)cc(C(F)(F)F)n2n1)N1CCCCC1	-8%	3.3µM*	0	-7	.	-8%	18%	1%	-5%	-1%	.
COc1ccc(C(=O)N2CCOCC2)cc1Br	11%	0%	0	-6	.	.	.	.	.	.	.
CCC(=O)N(Cc1cc(=O)[nH]c2ccccc12)c1ccccc1	-14%	-11%	8	31	.	.	.	.	.	.	.
Brc1ccccc1OCCN1CCCC1	.	.	.	9	.	.	.	.	.	.	.
Cn1nc(CC(=O)Nc2ccc3c(c2)CCC3)c2ccccc2c1=O	11%	0.52µM*	3	-7	-8%	?	0.71µM*	-8%	0.89µM*	?	-14%
NC(=O)c1ccsc1NC(=O)COC(=O)Cc1cccc2ccccc12	-3%	1.6µM*	-4	10	.	?	0.63µM*	0%	1.3µM*	?	.
CN(C)CC[n+]1ccc(C(=O)c2ccccc2)cc1	-3%	-23%	-13	-13	.	.	.	.	.	.	.
O=C(NCCN1CCCC1)c1ccccc1Cl	16%	9%	6	-17	.	.	.	.	.	.	.
Clc1ccc(-c2cnnc(-c3ccccn3)n2)cc1	.	?	.	-7	.	.	.	.	.	-1%	.
COc1cc(C)c(Br)cc1S(=O)(=O)NCc1ccncc1	-2%	1.6µM*	-1	-17	-6%	-7%	3.2µM*	-7%	3.2µM*	?	-1%
Cc1ccc(S(=O)(=O)N2CCCC2)s1	11%	15%	0	2	.	.	.	.	.	.	.
CCOc1ccc(-c2[nH]ncc2-c2ccc(OC)c(OC)c2)c(O)c1	1%	2.3µM*	-8	2	.	13µM*	?	-4%	?	?	.
CCc1nc2ccc(C(=O)NCCc3ccc(OC)c(OC)c3)cc2nc1CC	1%	-13%	0	-10	.	.	.	.	.	.	.
CC(=O)Nc1ccc(/C=C/c2sc3ccccc3[n+]2CCCCI)cc1	.	.	.	.	.	.	.	.	.	-18%	.
Cc1cc(C(=O)c2ccccc2)cc(C)c1O	.	.	.	9	.	.	.	.	.	.	.
CCCCc1ccc(NC(=O)C(=O)NCCN2CCN(Cc3ccc([N+](=O)[O-])cc3)CC2)cc1	15%	3.3µM*	1	31	.	?	0.79µM*	0%	1.3µM*	-15%	.
Cc1cccc(C)c1NC(=O)c1cccc2c1-c1ccccc1C2=O	4%	20%	1	6	.	.	.	.	.	.	.
COc1ccc(-c2sc3ccccc3c2/C=C/c2ccncc2)cc1	.	?	.	-22	.	.	.	.	.	.	.
Cc1ccc(CNC(=O)c2ccc(N3CCC4(CC3)CC(c3ccccc3)=NO4)c(NC(=O)c3ccco3)c2)cc1	12%	1.2µM*	1	-26	.	?	?	?	?	1%	.
CCC(C)C1NC(=O)C(CCNCS(=O)(=O)O)NC(=O)C(NC(=O)C(CCNCS(=O)(=O)O)NC(=O)C(NC(=O)C(CCNCS(=O)(=O)O)NC(=O)CCCCC(C)C)C(C)O)CCNC(=O)C(C(C)O)NC(=O)C(CCNCS(=O)(=O)O)NC(=O)C(CCNCS(=O)(=O)O)NC(=O)C(C(C)CC)NC1=O (configuration not stated)	-33%	.	0	.	.	.	.	.	.	.	.
